Compound activity: PubChem, The Scripps Research Institute Molecular Screening Center
TEAD-YAP block: TEAD-YAP interaction inhibition; HEK-TIYL cells, TEAD-Gal4/YAP UAS-luciferase luminescence; inhibition, % at 9.12 µM; 1.4% of 640,000 active; AID 1259422; in the data active means inhibition above about 32%;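 further: 0% = median of test compound wells and 100% = reference inhibitor wells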
FBW7 activator: activators of human E3 ligase FBW7. Q969H0. AlphaScreen FBW7–phospho-cyclin E peptide binding, activator screen. normalized activity (activation), % at 26.1 µM. 0.13% of 650,000 active. AID 1259310; in the data active means normalized activity above about 1.9%;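 further: purified mutant Fbw7 with reduced substrate affinity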
MITF primary: inhibitors of human MITF; AID 1259374; O75030; AlphaScreen MITF homodimerization, bead proximity signal; 0.91% of 650,000 active; inhibition, % at 2.6 µM; in the data active means inhibition above about 50%;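 further: 0% = vehicle wells with protein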
GPR151 ag: activates the human receptor GPR151; PathHunter beta-arrestin GPR151 cells, luminescence; 1% of 650,000 active; activation, % at 11.2 µM; Q8TDV0; in the data active means activation above about 4.9%;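 further: 0% = median of compound wells and 100% = cells with positive control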
Target sequence (Q8TDV0 whole entry, looked up): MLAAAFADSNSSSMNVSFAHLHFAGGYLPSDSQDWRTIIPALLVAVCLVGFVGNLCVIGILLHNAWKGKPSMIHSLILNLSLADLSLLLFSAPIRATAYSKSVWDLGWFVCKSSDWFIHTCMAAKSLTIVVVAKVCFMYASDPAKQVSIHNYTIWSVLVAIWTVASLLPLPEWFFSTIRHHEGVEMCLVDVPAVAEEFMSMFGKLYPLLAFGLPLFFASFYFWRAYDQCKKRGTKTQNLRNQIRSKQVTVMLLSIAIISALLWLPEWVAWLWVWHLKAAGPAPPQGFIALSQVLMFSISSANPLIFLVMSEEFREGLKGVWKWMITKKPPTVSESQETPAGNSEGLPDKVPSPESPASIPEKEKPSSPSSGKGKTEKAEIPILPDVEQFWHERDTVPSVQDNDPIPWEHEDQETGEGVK
MITF confirm: confirmation of human MITF inhibitors; shares compounds with MITF primary; AlphaScreen MITF homodimerization, biotin/His-MITF beads; inhibition, % at 2.6 µM; 16% of 4,700 active;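 active means inhibition above a cutoff derived from the DMSO control wells, cut at about 28% in these data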;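 further: 0% = MITF dimer wells with DMSO only; inhibitors lower the bead chemiluminescence by keeping MITF from dimerizing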
AlphaScreen DR: AlphaScreen optical interference, dose response counter-screen. shares compounds with MITF primary. AlphaScreen optical interference counterscreen, cell-free. IC50, µM. 6% of 480 active. AID 1259373; call rule not given here
AlphaScreen intf2: optically interferes with AlphaScreen signal; shares compounds with MITF primary; 7.6% of 4,700 active; AID 1259376; LysRS AlphaScreen counterscreen, signal interference, triplicate; inhibition, % at 2.6 µM;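 active means inhibition above a cutoff derived from the DMSO control wells, cut at about 30% in these data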
* hit, by the source's call. The list is not random: actives were taken first. Their share in the collection is about 3.5%.

Screening COc1cc(/C=N/Nc2nc3c(c(=O)[nH]c(=O)n3C)n2CC(C)O)ccc1O (stereo unspecified) returned TEAD-YAP block 0, FBW7 activator 0, MITF primary 7 and GPR151 ag -2.
`Cc1oc(C(=O)O)cc1CSCCSCc1cc(C(=O)O)oc1C` gave TEAD-YAP block 1, FBW7 activator -1, MITF primary 52*, GPR151 ag 1, MITF confirm 42*, AlphaScreen DR >6.5 and AlphaScreen intf2 16.
For O=C(CN1CCN(CC(=O)c2ccco2)CC1)Nc1ccc2c(c1)OCCO2 the results were TEAD-YAP block 0, FBW7 activator -1, MITF primary 69*, GPR151 ag -1, MITF confirm 10 and AlphaScreen intf2 17.
For O=C(Nc1ccc(Br)cc1C(=O)c1ccccc1)c1ccc(Nc2nc(-c3ccccc3)c3cc(Cl)ccc3n2)cc1 the results were TEAD-YAP block -10, FBW7 activator 0, MITF primary 14 and GPR151 ag 2.
OC(CNCCN1CCOCC1)COC1CCCc2ccccc21 (stereo unspecified) was read as TEAD-YAP block 7, FBW7 activator 0, MITF primary 73*, GPR151 ag 0, MITF confirm 13 and AlphaScreen intf2 15.
Cc1ccc(CNC2CCN(Cc3ccccc3)CC2)o1 was read as TEAD-YAP block 1, FBW7 activator 0, MITF primary 23 and GPR151 ag 0.
`O=C(Cc1ccccc1)N1CCC(N2CCCC2)CC1` gave TEAD-YAP block 12, FBW7 activator 0, MITF primary 7 and GPR151 ag -1.
CN=c1scc(C)n1/N=C/C1CCCCC1 was read as TEAD-YAP block -59, FBW7 activator 0, MITF primary 97*, GPR151 ag 1, MITF confirm 11 and AlphaScreen intf2 15.
For Cn1cccc1CN1CCN(C(=O)c2ccccc2F)CC1 the results were TEAD-YAP block 8, FBW7 activator 0, MITF primary 54*, GPR151 ag 0, MITF confirm 11 and AlphaScreen intf2 17.
Cc1cc(NC(=O)CN2CCC(Cn3c(C)nc4ccccc43)CC2)no1 was read as TEAD-YAP block 39*, FBW7 activator 0, MITF primary 79*, GPR151 ag -1, MITF confirm 11 and AlphaScreen intf2 14.
Screening COc1cccc(C(=O)Nc2cccc(-n3c(C)nc4ccccc4c3=O)c2)c1OC returned TEAD-YAP block -22, FBW7 activator 0, MITF primary -3 and GPR151 ag 1.
Cc1ccccc1OCCNCC(C)O (stereo unspecified) was read as TEAD-YAP block 1, FBW7 activator 0, MITF primary 53*, GPR151 ag 0, MITF confirm 4 and AlphaScreen intf2 9.
COc1ccc(CN2CCN(Cc3ccc(OC)cc3OC)CC2)cc1 was read as TEAD-YAP block 1, FBW7 activator 0, MITF primary 65*, GPR151 ag 0, MITF confirm 5 and AlphaScreen intf2 13.
`CC1=C(C(=O)NCCc2ccc(S(N)(=O)=O)cc2)C2(CCCCC2)OC1=O` gave TEAD-YAP block -3, FBW7 activator 0, MITF primary -8 and GPR151 ag 1.
O=c1c2c3c(sc2[nH]c(=S)n1-c1ccccc1)CCC3 was read as TEAD-YAP block 0, FBW7 activator 2, MITF primary 11 and GPR151 ag 1.
Screening Cc1c(Cl)cccc1NC(=O)CCN1CCN(c2ccccc2)CC1 returned TEAD-YAP block 6, FBW7 activator 0, MITF primary -103 and GPR151 ag 2.
`COCCNCCOc1ccc(C(C)C)c(C)c1` gave TEAD-YAP block 5, FBW7 activator 0, MITF primary 60*, GPR151 ag -2, MITF confirm 11 and AlphaScreen intf2 12.
`COc1ccc(NC(=O)NCC(c2ccsc2)N(C)C)cc1` (stereo unspecified) gave TEAD-YAP block -5, FBW7 activator 0, MITF primary -8 and GPR151 ag -1.
Screening COc1cccc(CN2CCC(C(=O)N3CCN(c4ccccc4F)CC3)CC2)c1OC returned TEAD-YAP block 1, FBW7 activator 0, MITF primary 52*, GPR151 ag -1, MITF confirm 8 and AlphaScreen intf2 11.
CC(C)(C)n1nnnc1C(c1cccs1)N1CCN(Cc2ccc3c(c2)OCO3)CC1 (stereo unspecified) was read as TEAD-YAP block 4, FBW7 activator 0, MITF primary 78*, GPR151 ag -1, MITF confirm 15 and AlphaScreen intf2 17.
`CCCc1nnc(NC(=O)CN2C(=O)C3C4C=CC(C4)C3C2=O)s1` (stereo unspecified) gave TEAD-YAP block -8, FBW7 activator 0, MITF primary 58*, GPR151 ag 2, MITF confirm -6 and AlphaScreen intf2 -10.
Screening CNS(=O)(=O)c1ccc(NC(=O)/C=C/c2ccco2)cc1 returned TEAD-YAP block -9, FBW7 activator 0, MITF primary -3 and GPR151 ag 0.
For Fc1ccccc1CNC1CCN(Cc2ccccc2)CC1 the results were TEAD-YAP block 0, FBW7 activator 0, MITF primary 51*, GPR151 ag 0, MITF confirm -12 and AlphaScreen intf2 0.
Screening COc1cccc(CN2CCN(C(=O)c3cccnc3)CC2)c1OC returned TEAD-YAP block 0, FBW7 activator 0, MITF primary 77*, GPR151 ag -1, MITF confirm 9 and AlphaScreen intf2 11.
For Cc1ccc(C2CC(=O)NC3=C2C(=O)CC(C)(C)C3)cc1[N+](=O)[O-] (stereo unspecified) the results were TEAD-YAP block 0, FBW7 activator 0, MITF primary 18 and GPR151 ag 1.
For COc1ccc(-n2nnnc2SCC(=O)Nc2ccc3c(c2)OCCO3)cc1OC the results were TEAD-YAP block 1, FBW7 activator 0, MITF primary -3 and GPR151 ag -1.
COc1ccc(CN2CCN(Cc3ccc(Br)cc3)CC2)c(OC)c1 was read as TEAD-YAP block -13, FBW7 activator -1, MITF primary 36 and GPR151 ag -2.
For CCCCCN(CCCCC)CC(=O)Nc1cc(C)nc2ccccc12 the results were TEAD-YAP block -1, FBW7 activator 0, MITF primary 74*, GPR151 ag 1, MITF confirm -2 and AlphaScreen intf2 3.
O=C1N/C(=C/c2ccc3c(c2)OCO3)C(=O)N1c1cccc(Cl)c1 was read as TEAD-YAP block 2, FBW7 activator 0, MITF primary 16 and GPR151 ag 0.
O=S(=O)(c1ccc(F)cc1)N1CCC(O)(c2cccnc2)CC1 was read as TEAD-YAP block -1, FBW7 activator 0, MITF primary 72*, GPR151 ag -1, MITF confirm 12 and AlphaScreen intf2 17.
Screening CCN(CC)CCCNC(=O)Cn1nc([N+](=O)[O-])c(Cl)c1C returned TEAD-YAP block 3, FBW7 activator 0, MITF primary -2 and GPR151 ag -1.
O=[N+]([O-])c1ccccc1/C=C/CN1CCN(Cc2ccc3c(c2)OCO3)CC1 was read as TEAD-YAP block 10, FBW7 activator 0, MITF primary 59*, GPR151 ag 0, MITF confirm -2 and AlphaScreen intf2 0.
